# According to PubChem BioAssay:
# Active and inactive are the calls of the source.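 The calls were made as follows, unless noted: active = inhibition of the reporter signal at or above 50%; inactive = inhibition below 50%.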
# How the values were obtained:
# [1] = inhibitors of TNFa-induced NFkB p65 translocation, primary screen, imaging, HUVEC, MLSMR starter and 10KST1 sets (AID 438;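 active = inhibition above 20% together with a positive visual image hit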;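 also: compound added about 3h40 before a 20 min TNFalpha stimulation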;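 as to inhibition: signal is the nuclear over cytoplasmic p65 intensity ratio per well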); conditions: HUVEC TNFa-induced p65 nuclear translocation; cell count: measured here: nuclei count (cytotoxicity indicator), at 2.08 µM; inhibition: at 2 µM, stronger effect = higher value, 0% TNFa-plus-vehicle, 100% no-TNFa wells
# [2] = reduction of polyQ htt aggregates in cells – imaging, exon1htt(103Q)mCFP cells, high-content imaging, primary screen (AID 483;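 active = visual image review flags a hit and inhibition of aggregation exceeds 20%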;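 also: compound exposure lasted 3 days before fixation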;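 as to nuclei count: percent of the per-plate median nuclei count of sample wells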); conditions: exon1htt(103Q)mCFP cell line, aggregate imaging, at 2 µM; inhibition of aggregation: stronger effect = higher value; nuclei count: measured here: cell count, toxicity
# [3] = endothelial E-selectin expression blockers – imaging, HUVEC, immunofluorescence, MLSMR starter and 10KST1 sets, primary screen (AID 487;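 active = visually confirmed hit in the image check and inhibition above 20%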;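 as to inhibition: signal is fraction of cell area covered by stained E-selectin grains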;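 as to nuclei count: 100% = median nuclei count of all wells on the same plate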); conditions: HUVEC TNFalpha-induced E-selectin immunofluorescence imaging, at 2 µM; inhibition: stronger effect = higher value; nuclei count: measured here: cell number, toxicity
# [4] = molecular target: Voltage-gated potassium channel subunit beta-2 (Rattus norvegicus) (UniProt P62483); test: inhibitors of rat Kvbeta2 reductase activity – biochemical, NADPH fluorescence, primary screen (AID 622;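 active = fluorescence slope higher than the sample average by over 3 SD, cut at about -0.22 in these data, passing the limit was not always enough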;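 also: slope of raw intensity against log time taken from 70 to 1610 s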); conditions: recombinant KvBeta, 4-cyanobenzaldehyde reduction, at 10 µM, stronger effect = higher value
# Sequence of Voltage-gated potassium channel subunit beta-2 (Rattus norvegicus) (P62483 whole entry, looked up): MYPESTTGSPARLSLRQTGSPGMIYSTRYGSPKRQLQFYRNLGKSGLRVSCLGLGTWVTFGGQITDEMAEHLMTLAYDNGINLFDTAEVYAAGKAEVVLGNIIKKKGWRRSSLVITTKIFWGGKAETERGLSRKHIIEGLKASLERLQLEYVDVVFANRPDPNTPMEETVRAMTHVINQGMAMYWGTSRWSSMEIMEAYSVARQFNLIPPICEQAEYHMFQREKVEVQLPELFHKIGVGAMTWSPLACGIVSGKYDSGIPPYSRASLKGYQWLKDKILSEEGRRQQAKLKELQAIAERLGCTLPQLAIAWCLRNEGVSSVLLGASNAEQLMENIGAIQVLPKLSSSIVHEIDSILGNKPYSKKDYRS
# [5] = molecular target: Voltage-gated potassium channel subunit beta-2 (Rattus norvegicus) (UniProt P62483); test: enhancers of rat Kvbeta2 NADPH turnover – biochemical, NADPH fluorescence, primary screen (AID 623;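 active = NADPH fluorescence slope more negative than the mean of all samples by about 3 SD, 99.7% confidence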;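 also: fluorescence intensity change per second fitted from 20 to 320 s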); conditions: Recombinant KvBeta, NADPH fluorescence decrease slope, 10 min; at 10 µM; stronger effect = lower value
# [6] = molecular target: Alpha-2C adrenergic receptor (Homo sapiens) (UniProt P18825); test: compounds altering alpha2C-coupled GIRK flux – cell-based, HEK293 alpha2C/GIRK1/2, thallium flux, primary screen (AID 624;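 active = fluorescence slope after compound addition differing from the mean of all screened samples at 99.7% confidence, in either direction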;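 also: slope of fluorescence ratio to pre-addition baseline per second over 15 to 24 s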); conditions: thallium flux BTC fluorescence, at 10 µM, actives lie on both sides
# Sequence of Alpha-2C adrenergic receptor (Homo sapiens) (P18825 whole entry, looked up): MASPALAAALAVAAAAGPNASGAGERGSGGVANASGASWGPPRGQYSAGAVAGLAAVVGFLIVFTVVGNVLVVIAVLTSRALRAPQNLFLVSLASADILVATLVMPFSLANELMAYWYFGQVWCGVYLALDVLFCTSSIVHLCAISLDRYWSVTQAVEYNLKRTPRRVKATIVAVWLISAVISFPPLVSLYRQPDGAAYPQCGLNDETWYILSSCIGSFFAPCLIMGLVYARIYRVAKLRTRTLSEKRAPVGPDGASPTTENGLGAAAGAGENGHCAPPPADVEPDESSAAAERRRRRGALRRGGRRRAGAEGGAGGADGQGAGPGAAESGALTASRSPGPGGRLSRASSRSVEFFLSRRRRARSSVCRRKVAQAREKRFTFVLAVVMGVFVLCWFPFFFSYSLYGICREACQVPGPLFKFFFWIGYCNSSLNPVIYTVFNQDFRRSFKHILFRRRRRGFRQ
# [7] = blockers of RIG-like receptor reporter activation – cell-based, Sendai virus stimulus, luciferase, 10K MLSCN set, TLR/RLR signaling modifier project, primary screen (AID 602276;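 active = inhibition at or above 50% at 10 µM; inactive = inhibition below 50%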;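 also: firefly luciferase from ISG56 promoter only with Renilla not read in this screen; 0% = Sendai virus plus DMSO and 100% = medium plus DMSO without virus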); conditions: HEK293 RL24 IRF3 luciferase reporter, at 10 µM, stronger effect = higher value
# [8] = TLR3 IRF3 reporter activation blockers – cell-based, poly I:C stimulus, luciferase, 10K MLSCN set, primary screen (AID 602277); conditions: HEK293-TLR3 RL24 IRF3 luciferase reporter, at 10 µM, stronger effect = higher value
SMILES,cell count [1],inhibition [1],inhibition of aggregation [2],nuclei count [2],inhibition [3],nuclei count [3],fluorescence slope [4],NADPH fluorescence slope [5],slope [6],inhibition [7],inhibition [8]
CCOC(=O)c1c(C)[nH]c(C(=O)COC(=O)c2ccc(F)c(S(=O)(=O)N3CCOCC3)c2)c1C,376,4.8% (inactive),-173% (inactive),6.6%,-27.2% (inactive),105%,-0.6 (inactive),-5.1e-05 (inactive),0.00426 (inactive),5.38% (inactive),13.3% (inactive)
CCOc1ccc(-c2nnc(SCC(=O)N3CCN(c4ccccc4)CC3)o2)cc1,672,-8.6% (inactive),8.1% (inactive),101%,-59.7% (inactive),109%,-0.559 (inactive),2.1e-05 (inactive),0.0058 (inactive),2.37% (inactive),14.8% (inactive)
O=C(CSc1nnnn1-c1ccccc1Cl)Nc1ccc2c(c1)OCCO2,660,-3.4% (inactive),3.2% (inactive),107%,-55% (inactive),118%,-0.548 (inactive),-5.9e-05 (inactive),0.00706 (inactive),15.2% (inactive),30.5% (inactive)
Cc1nc2sc(C(c3cccs3)N3CC(C)CC(C)C3)c(O)n2n1 (centres undefined),614,3.9% (inactive),27.2% (inactive),118%,-12.3% (inactive),109%,-0.545 (inactive),4.4e-06 (inactive),0.00614 (inactive),11.2% (inactive),21.5% (inactive)
CC(C)c1nnc(NC(=O)C2CCCCC2)s1,571,-5.2% (inactive),22.8% (inactive),40.4%,20.2% (inactive),76.2%,-0.421 (inactive),-6.4e-05 (inactive),0.00517 (inactive),-16.4% (inactive),-54.8% (inactive)
COC(=O)c1ccc(-n2nnnc2SCc2nn[nH]n2)cc1,543,-7.8% (inactive),-11.5% (inactive),99.6%,-29% (inactive),130%,-0.35 (inactive),1.4e-05 (inactive),0.00668 (inactive),-8.25% (inactive),-3.28% (inactive)
Cc1nnc(NC(=O)CSc2nc3c(c(=O)n2C)SC(C)C3)s1 (centres undefined),734,-4.3% (inactive),-22.2% (inactive),98.5%,-7.8% (inactive),104%,-0.536 (inactive),-6.2e-05 (inactive),0.00476 (inactive),13.8% (inactive),34.3% (inactive)
CCc1nnc(NC(=O)COC(=O)CN2C(=O)c3ccccc3C2=O)s1,375,4.7% (inactive),7.1% (inactive),91.2%,4.5% (inactive),84.7%,-0.53 (inactive),-4.4e-05 (inactive),0.00636 (inactive),-1.09% (inactive),12.5% (inactive)
Cn1cnc(S(=O)(=O)NCc2cccs2)c1,417,10.8% (inactive),-26.8% (inactive),101%,-43.8% (inactive),132%,-0.541 (inactive),3.3e-05 (inactive),0.00567 (inactive),-2.25% (inactive),6.69% (inactive)
CCOc1cc2[nH]c(=O)n(CCC(=O)NCCc3ccc(OC)c(OC)c3)c(=O)c2cc1OCC,313,-2.1% (inactive),-0.3% (inactive),103%,-19.2% (inactive),122%,-0.514 (inactive),2.8e-05 (inactive),0.00653 (inactive),8.69% (inactive),16.7% (inactive)
Cc1ccccc1NC(=O)C1CCCN(S(=O)(=O)c2cnc[nH]2)C1 (centres undefined),726,-11% (inactive),21.2% (inactive),109%,-26.7% (inactive),124%,-0.564 (inactive),-2e-05 (inactive),0.0067 (inactive),10.6% (inactive),32.6% (inactive)
COC(=O)c1ccccc1NC(=O)Cn1ccnc1,310,-5.7% (inactive),3.6% (inactive),78.1%,-12% (inactive),86.6%,-0.591 (inactive),-6.8e-05 (inactive),0.00553 (inactive),5.19% (inactive),23.4% (inactive)
COc1ccc(C2N(C(=O)c3ccccc3)CCN2C(=O)c2ccccc2)cc1,488,-13.6% (inactive),-2.8% (inactive),71.9%,-13.7% (inactive),92.4%,-0.427 (inactive),-7.3e-05 (inactive),0.00622 (inactive),7.08% (inactive),24.3% (inactive)
O=C(Nc1ccc2nc(-c3cccs3)[nH]c2c1)c1ccco1,334,-0.7% (inactive),23% (inactive),78.8%,-132% (inactive),119%,-0.429 (inactive),-7.7e-05 (inactive),0.00445 (inactive),-35.6% (inactive),-87.4% (inactive)
